From PubChem BioAssay (NCATS)
Where “and” joins values, the source holds several entries; their conditions need not be identical. Equal entries are not always repeated. Records with an inconclusive call do not appear. Calls of active or inactive are those of the source. Calls come from the whole dose curve; as a rule, active = well fitted inhibition curve with a large enough effect; inconclusive = small, poorly fitted or top-dose-only effect; inactive = flat fitted curve, though single readings scatter.

Experiment: Drug repurposing screens with cells derived from glioblastoma tumor samples (AID 1345199); note: nearly all actives have a fitted effect of over 40% in size
Settings: GBM patient neurospheres viability, ATP luminescence, 48 h; at 45.9 µM (top of the series); tumour line B
Method in brief: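 Four patient lines of CD133+ GBM neurospheres were screened at several concentrations; hits were retested in those lines plus three slower-growing GBM lines, using 48-hour treatment and ATP-based viability.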
% is set by controls: 0 for no effect and ±100 for the full control effect.

SMILES	activity, negative = cell killing
CCC(=O)NS(=O)(=O)c1ccc(-c2c(-c3ccccc3)noc2C)cc1	0.0321% (inactive)
CN1Cc2c(N)cccc2C(c2ccccc2)C1 (stereo not given)	-10.9% (inactive)
C[C@]12C=CC(=O)C=C1CC[C@@H]1[C@@H]2[C@@H](O)C[C@@]2(C)[C@H]1CC[C@]2(O)C(=O)COC(=O)CCC(=O)O	-11.2% (inactive)
Nc1c(Br)cc(Br)cc1CNC1CCC(O)CC1 (stereo not given)	-15.5% (inactive)
CCC[C@@H]1C[C@@H](C(=O)N[C@@H]([C@H]2O[C@H](SC)[C@H](OP(=O)(O)O)[C@@H](O)[C@H]2O)[C@H](C)Cl)N(C)C1	-3.77% (inactive) and -8.29% (inactive)
CCC(=O)O[C@]1(C(=O)CCl)[C@@H](C)C[C@H]2[C@@H]3C[C@H](F)C4=CC(=O)C=C[C@]4(C)[C@@]3(F)[C@@H](O)C[C@@]21C	-14.4% (inactive)
CC[C@H]1OC(=O)C[C@@H](O)[C@H](C)[C@@H](O[C@@H]2O[C@H](C)[C@@H](O)[C@H](N(C)C)[C@H]2O)[C@@H](CCN2C[C@H](C)C[C@H](C)C2)C[C@@H](C)C(=O)/C=C/C(C)=C/[C@@H]1CO[C@@H]1O[C@H](C)[C@@H](O)[C@@H](OC)[C@H]1OC	-3.99% (inactive)
C[C@@H]1C[C@H]2[C@@H]3CCC4=CC(=O)C=C[C@]4(C)[C@@]3(F)[C@@H](O)C[C@]2(C)[C@@]1(O)C(=O)COP(=O)(O)O	-3.61% (inactive)
CC(=O)OC(C)OC(=O)C(C)c1ccc(-c2ccccc2)c(F)c1 (stereo not given)	13.2% (inactive) and -1.22% (inactive)
OC[C@H]1O[C@@H](OCCc2ccc(O)cc2)[C@H](O)[C@@H](O)[C@@H]1O	-17.4% (inactive)

Same assay, conditions: GBM patient neurospheres viability, ATP luminescence, 48 h; at 45.9 µM (top of the series); tumour line D

SMILES	activity, negative = cell killing
CCC(=O)NS(=O)(=O)c1ccc(-c2c(-c3ccccc3)noc2C)cc1	8.31% (inactive)
CN1Cc2c(N)cccc2C(c2ccccc2)C1 (stereo not given)	-22.4% (inactive)
C[C@]12C=CC(=O)C=C1CC[C@@H]1[C@@H]2[C@@H](O)C[C@@]2(C)[C@H]1CC[C@]2(O)C(=O)COC(=O)CCC(=O)O	-5.28% (inactive)
Nc1c(Br)cc(Br)cc1CNC1CCC(O)CC1 (stereo not given)	-18.1% (inactive)
CCC[C@@H]1C[C@@H](C(=O)N[C@@H]([C@H]2O[C@H](SC)[C@H](OP(=O)(O)O)[C@@H](O)[C@H]2O)[C@H](C)Cl)N(C)C1	-15.4% (inactive) and -22.6% (inactive)
CCC(=O)O[C@]1(C(=O)CCl)[C@@H](C)C[C@H]2[C@@H]3C[C@H](F)C4=CC(=O)C=C[C@]4(C)[C@@]3(F)[C@@H](O)C[C@@]21C	-33.8% (inactive)
CC[C@H]1OC(=O)C[C@@H](O)[C@H](C)[C@@H](O[C@@H]2O[C@H](C)[C@@H](O)[C@H](N(C)C)[C@H]2O)[C@@H](CCN2C[C@H](C)C[C@H](C)C2)C[C@@H](C)C(=O)/C=C/C(C)=C/[C@@H]1CO[C@@H]1O[C@H](C)[C@@H](O)[C@@H](OC)[C@H]1OC	-15.7% (inactive)
C[C@@H]1C[C@H]2[C@@H]3CCC4=CC(=O)C=C[C@]4(C)[C@@]3(F)[C@@H](O)C[C@]2(C)[C@@]1(O)C(=O)COP(=O)(O)O	1.29% (inactive)
CC(=O)OC(C)OC(=O)C(C)c1ccc(-c2ccccc2)c(F)c1 (stereo not given)	13.1% (inactive) and -23.3% (inactive)
OC[C@H]1O[C@@H](OCCc2ccc(O)cc2)[C@H](O)[C@@H](O)[C@@H]1O	11.3% (inactive)

Same assay, conditions: GBM patient neurospheres viability, ATP luminescence, 48 h; at 46 µM (top of the series); tumour line A

SMILES	activity, negative = cell killing
CCC(=O)NS(=O)(=O)c1ccc(-c2c(-c3ccccc3)noc2C)cc1	-24% (inactive)
CN1Cc2c(N)cccc2C(c2ccccc2)C1 (stereo not given)	-25.6% (inactive)
C[C@]12C=CC(=O)C=C1CC[C@@H]1[C@@H]2[C@@H](O)C[C@@]2(C)[C@H]1CC[C@]2(O)C(=O)COC(=O)CCC(=O)O	-20.8% (inactive)
C[C@@H]1C[C@H]2[C@@H]3CCC4=CC(=O)C=C[C@]4(C)[C@@]3(F)[C@@H](O)C[C@]2(C)[C@@]1(O)C(=O)COP(=O)(O)O	-0.902% (inactive)
CC(=O)OC(C)OC(=O)C(C)c1ccc(-c2ccccc2)c(F)c1 (stereo not given)	-17.1% (inactive)
OC[C@H]1O[C@@H](OCCc2ccc(O)cc2)[C@H](O)[C@@H](O)[C@@H]1O	-5.89% (inactive)

Same assay, conditions: GBM patient neurospheres viability, ATP luminescence, 48 h; at 46.1 µM (top of the series); tumour line C

SMILES	activity, negative = cell killing
CCC(=O)NS(=O)(=O)c1ccc(-c2c(-c3ccccc3)noc2C)cc1	-3.29% (inactive)
CN1Cc2c(N)cccc2C(c2ccccc2)C1 (stereo not given)	-16.4% (inactive)
C[C@]12C=CC(=O)C=C1CC[C@@H]1[C@@H]2[C@@H](O)C[C@@]2(C)[C@H]1CC[C@]2(O)C(=O)COC(=O)CCC(=O)O	7.76% (inactive)
Nc1c(Br)cc(Br)cc1CNC1CCC(O)CC1 (stereo not given)	-10.6% (inactive)
CCC[C@@H]1C[C@@H](C(=O)N[C@@H]([C@H]2O[C@H](SC)[C@H](OP(=O)(O)O)[C@@H](O)[C@H]2O)[C@H](C)Cl)N(C)C1	-6.5% (inactive) and -2.32% (inactive)
CC[C@H]1OC(=O)C[C@@H](O)[C@H](C)[C@@H](O[C@@H]2O[C@H](C)[C@@H](O)[C@H](N(C)C)[C@H]2O)[C@@H](CCN2C[C@H](C)C[C@H](C)C2)C[C@@H](C)C(=O)/C=C/C(C)=C/[C@@H]1CO[C@@H]1O[C@H](C)[C@@H](O)[C@@H](OC)[C@H]1OC	-6.47% (inactive)
C[C@@H]1C[C@H]2[C@@H]3CCC4=CC(=O)C=C[C@]4(C)[C@@]3(F)[C@@H](O)C[C@]2(C)[C@@]1(O)C(=O)COP(=O)(O)O	-0.678% (inactive)
CC(=O)OC(C)OC(=O)C(C)c1ccc(-c2ccccc2)c(F)c1 (stereo not given)	1.46% (inactive) and -25.4% (inactive)
OC[C@H]1O[C@@H](OCCc2ccc(O)cc2)[C@H](O)[C@@H](O)[C@@H]1O	4.11% (inactive)
